IL-1B inflam inh: inflammasome signaling inhibition, IL-1 beta readout. THP-1 LPS/ATP IL-1B secretion, AlphaLISA, 16 h; stronger effect = lower value. activity change, % at 57.5 µM. hit rate 4.7% among 360,000; in the data active = activity change below about -50%; inconclusive = mostly about -30% to -49%
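Secreted IL-1B measured by AlphaLISA bead assay after 16 h compound exposure of THP-1 cells; compounds (final up to 57.5 uM) added 1 h before LPS (250 ng/mL) and ATP (1.25 mM) stimulation; lower signal means less secretion.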
TDP1 cell CPT: DT40-hTDP1 cell growth loss with CPT | Potency, µM (titrated, usually from 46.2 µM), inactives show top-dose activity change, negative = growth inhibition, actives largely listed as inhibitors | chicken DT40 Tdp1-/-;hTDP1 cells + 20 nM CPT, ATP luminescence, 48 h | hit rate 12% among 420,000; also: potency is read from the fitted curve at half-maximal effect; nearly all actives have a fitted effect of over 55% in size
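Cell growth measured by CellTiter-Glo luminescence after a minimum 48 h, 37 C compound exposure with 20 nM CPT in Tdp1-knockout DT40 cells stably expressing hTDP1, seeded 400/well; qHTS titration format.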
LDHA inh: LDHA (human) enzyme inhibition. P00338. purified LDHA, NADH/diaphorase-resazurin fluorescence; stronger effect = lower value. activity change, % (values are at about 110 or 230 µM). hit rate 0.15% among 480,000. AID 1347041; in the data active = activity change below about -30%; inconclusive = mostly about -25% to -30%;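 also: plate controls were DMSO wells for no effect and wells without enzyme for full effect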
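Remaining NADH was detected by diaphorase (0.133 mg/mL) converting 37 µM resazurin to fluorescent resorufin, read at 0 and 20 minutes. The preceding 5-minute room-temperature reaction used 2 nM LDHA, 0.2 mM sodium pyruvate and 0.06 mM NADH at pH 7.4.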
Gal4-VP16 FLuc: Gal4-VP16 reporter inhibition counter-screen. Potency, µM (series often up to 53.6 µM), without a hit: at the highest dose activity, negative = inhibition, actives largely listed as inhibitors. Drosophila S2 Gal4-VP16 UAS-luciferase, luminescence, 20 h. hit rate 3.5% among 310,000;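 also: Gal4-VP16 expression switched on by copper sulfate through the metallothionein promoter; potency is read from the fitted curve at half-maximal effect; nearly all actives have a fitted effect of over 50% in size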
DT40 TDP1 no CPT: qHTS for Inhibitors of human tyrosyl-DNA phosphodiesterase 1 (TDP1): qHTS in cells in absence of CPT; AID 686978, 2013; Potency, µM (doses to about 46.2 µM), inactives show at the top dose activity change, negative = growth inhibition, most hits filed as inhibitors; hit rate 15% among 420,000; DT40 Tdp1-/- hTDP1 cells, no CPT, ATP luminescence, 48 h; also: potency is read from the fitted curve at half-maximal effect; nearly all actives have a fitted effect of over 55% in size
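No-CPT arm: Tdp1-/-;hTDP1 DT40 cells (400/well) plus compounds, incubated ≥48 hr at 37 °C. Readout CellTiter-Glo luminescence.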
RORg inh: blocks mouse ROR gamma transcriptional activity | hit rate 5.4% among 310,000 | Potency, µM (highest dose often 53.6 µM), without a hit: at the highest dose activity change, negative = inhibition, usual class: inhibitors | AID 2551 | P51450 | Drosophila S2 Gal4-RORgamma UAS-luciferase reporter, 20 h; also: potency is read from the fitted curve at half-maximal effect; nearly all actives have a fitted effect of over 60% in size
Target sequence (P51450 whole entry, looked up, the tested form may be a part): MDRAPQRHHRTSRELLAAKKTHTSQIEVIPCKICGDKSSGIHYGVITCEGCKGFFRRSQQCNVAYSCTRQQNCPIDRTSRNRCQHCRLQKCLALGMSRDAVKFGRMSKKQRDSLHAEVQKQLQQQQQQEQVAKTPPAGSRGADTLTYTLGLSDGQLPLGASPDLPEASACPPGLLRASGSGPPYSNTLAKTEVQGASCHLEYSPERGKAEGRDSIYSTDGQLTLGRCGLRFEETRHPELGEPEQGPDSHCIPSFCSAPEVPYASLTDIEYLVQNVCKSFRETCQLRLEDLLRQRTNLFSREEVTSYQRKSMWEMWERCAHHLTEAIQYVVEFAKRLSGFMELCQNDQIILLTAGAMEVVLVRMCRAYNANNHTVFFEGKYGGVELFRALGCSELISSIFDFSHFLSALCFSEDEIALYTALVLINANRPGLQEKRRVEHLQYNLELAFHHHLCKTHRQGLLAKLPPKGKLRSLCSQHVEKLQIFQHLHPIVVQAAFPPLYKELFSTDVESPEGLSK
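Drosophila S2 cells stably expressing Gal4-DBD/mouse RORγ fusion under metallothionein promoter plus UAS-luciferase; compound 1 h, then 700 uM CuSO4 induction for 20 h at ambient temperature; inhibition read as reduced luminescence.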
The depositor's hits bear a star; ? = inconclusive; · = not tested or not shown; ! = repeats disagree; [ ] = dose if it differs, or a comment. An excerpt weighted towards active compounds, which were near 18% of everything screened. Unless noted, calls follow the shape of the dose curve; as a rule, active = well fitted curve in the direction sought with a large enough effect; inconclusive = small, poorly fitted or top-dose-only effect, or another doubt; inactive = no such curve, though single readings can be large; an effect the other way counts as inactive or inconclusive. Unless noted, % is scaled to controls: 0 for no effect and ±100 for the full control effect.

SMILES | IL-1B inflam inh | TDP1 cell CPT | LDHA inh | Gal4-VP16 FLuc | DT40 TDP1 no CPT | RORg inh
C/C(=C\c1ccccc1)C(=O)N1CCN(c2cccc(C(F)(F)F)c2)CC1 | -64.9* | 5.6% | 5.6 | -1.7% | -7.8% | -7.8%[10 µM]
C[C@H](c1ccccc1)N1C[C@@H](COCc2ccccc2)Oc2cc(N3CC[C@@H](N(C)C)C3)ccc2S1(=O)=O | -5.8 | 18.4µM* | -0.3 | · | ? | ·
CCCNC(=O)c1cc(-c2ccncc2)nc2ccccc12 | · | · | -22.9 | · | · | ·
COc1ccccc1-c1csc(NC(=O)c2cc(-c3cccs3)nc3ccccc23)n1 | -13.6 | -21.1% | -3.6 | 1.8% | -27.0% | ?
Cc1ccc(S(=O)(=O)C(CC(=O)c2ccc(F)cc2)c2cccs2)cc1 (stereo not given) | · | · | 2.3 | · | · | ·
CC1(C)NC(=O)N(Cc2ncc(-c3cccc(Cl)c3)o2)C1=O | · | · | 5.0 | · | · | ·
COC(=O)c1ccccc1NC(=S)N1CCN(c2ccccc2)CC1 | 12.5 | -1.0% | -0.5 | 0.0% | 0.2% | -23.0%
CC(C)(C)CN1C(N)=NC[C@H]1Cc1ccc(O)cc1 | 12.4 | ? | -4.6 | ? | ? | -16.0%
CCn1cc(C(c2ccccc2)C(C(C)=O)[N+](=O)[O-])c2ccccc21 (stereo not given) | -16.7 | ? | 2.2 | -0.9% | ? | -28.4%
CCCCN(CC)CCNC(=O)c1cc2cc3ccc(Cl)cc3nc2o1 | · | 16.4µM* | -8.1 | 3.1% | ? | 4.7%
CCOC(=O)c1c(-c2ccc(OCC)cc2)csc1NC(=O)CCN1C(=O)c2ccccc2C1=O | · | · | · | -5.6% | · | 5.4%[10 µM]
CCOC(=O)c1ccc(-c2c(-c3ccccc3OC)sc3cc4c(cc23)OCO4)cc1F | 56.3 | ? | -0.1 | · | ? | ·
O=C(Nc1cccc(-c2nnnn2C2CC2)c1)c1c2c(nc3ccccc13)CCC2 | · | · | 1.3 | · | · | ·
Cc1nc2c(-c3ccc(F)cc3)c(C)nn2c(C)c1CCC(=O)NC(C)CCc1ccco1 (stereo not given) | ? | 23.1µM* | -5.0 | -7.2% | 23.1µM* | 14.4%
CCc1ccc(C(NC(=O)c2nn(C)c(=O)c3ccccc23)C(C)C)cc1 (stereo not given) | · | · | 1.2 | · | · | ·
COC(=O)c1ccc2c(=O)n(CCCCCC(=O)O)c(=S)[nH]c2c1 | 42.1 | -23.7% | 1.0 | 14.1µM* | ? | 7.08µM*
CCOC(=O)c1csc(NC(=O)CN2CCCCC2)n1 | 24.0 | -19.3% | -0.7 | -0.3% | 5.2% | 23.9%
Cc1ccc(S(=O)(=O)N2CCC(=O)N(C(COCc3ccc(Cl)c(Cl)c3)Cc3ccccc3)CC2)cc1 (stereo not given) | 48.2 | ? | -9.3 | -4.5% | 23.1µM* | 8.9%
COc1cc2nc(N(CCCN(C)C)C(=O)c3ccc(C(=O)c4ccccc4)cc3)sc2cc1OC | -105.1* | ? | -6.7 | · | ? | ·
CCCC(=O)NC(=S)Nc1cccc(C(C)=O)c1 | 2.3 | 9.2% | -3.3 | ? | -3.7% | 10µM*
CCOc1ccc(C(=O)OCc2ncc(-c3ccccc3)o2)cc1 | · | · | -0.4 | · | · | ·
O=C(CN1CCOCC1)Nc1ccccc1Sc1ccc(Cl)cc1 | -59.0* | ? | -8.5 | 3.3% | 6.51µM* | 14.8%
CN(CC(=O)Nc1ccc(S(=O)(=O)N2CCCC2)cc1)Cc1ccc(Cl)cc1 | 0.0 | 16.4µM* | 0.8 | -12.8% | ? | 30.7%
Cc1ccc(S(C)(=O)=O)cc1C(=O)Nc1ccc(N2CCOCC2)cc1 | · | · | 4.6 | · | · | ·
O=Cc1cn(CC(=O)N2CCCc3ccccc32)c2ccccc12 | 18.8 | 5.8µM* | -0.9 | -0.4% | 5.8µM* | -6.0%
SMILES | IL-1B inflam inh | TDP1 cell CPT | LDHA inh | Gal4-VP16 FLuc | DT40 TDP1 no CPT | RORg inh
COc1ccc(CSC(=S)NNc2ccccc2)cc1 | 40.5 | ? | 0.8 | · | 18.4µM* | ·
CCOC(=O)C1CCN(C(=O)c2ccc(OCC)c(OCC)c2)CC1 | 16.3 | ? | -7.4 | 3.3% | 3.2% | -3.3%[10 µM]
Fc1ccccc1-c1nnc(SCc2ccc3ccccc3n2)n1C1CC1 | · | · | -2.2 | · | · | ·
CN(C)CCNC(=O)c1ccc(-n2c(-c3ccccc3)cc3c2CCCC3)cc1 | · | ? | -4.4 | · | 16.4µM* | ·
CC(C)N(CCNC(=O)COc1ccc2oc3c(c2c1)CCCC3)C(C)C | -77.3* | ? | -8.6 | 4.2% | 23.1µM* | 6.7%
CC(CCc1ccccc1)NC(=O)C1CCN(S(=O)(=O)c2cnc[nH]2)CC1 (stereo not given) | -55.2* | -1.1% | -3.1 | · | -5.7% | -29.3%[0.365 µM]
O=C1NC(Cc2ccc(O)cc2)c2nc3ccc(F)cc3c(=O)n2-c2cc3ccccc3cc21 (stereo not given) | -18.2 | ? | 1.4 | · | 25.9µM* | ·
CC(=O)Nc1ccc(-c2csc(NC3CCCCC3)n2)c(F)c1 | · | · | 0.2 | · | · | ·
CCOC(=O)CSc1nc2ccc(NC(=O)CSc3nnnn3Cc3ccccc3)cc2s1 | 23.9 | -14.0% | -1.8 | -8.7% | -12.8% | 19.6%
CCOc1ccccc1CNc1nc2ccccc2n1C | -16.9 | -30.6% | -12.5 | -12.7% | ? | -30.4%
Cc1ccc(-c2nn(-c3ccccc3)c(-c3ccc(C)cc3)c2C)cc1 | · | · | 6.3 | · | · | ·
O=C1N/C(=N\S(=O)(=O)Cc2ccccc2)S/C1=C/c1cc([N+](=O)[O-])ccc1O | 14.6 | -4.2% | -37.2* | -6.2% | -12.1% | 1.4%
CCCCCn1nc(C(=O)OCC(=O)Nc2ccc3c(c2)OCO3)c2ccccc2c1=O | · | · | 7.0 | · | · | ·
Cc1ccc2nc(-c3cccc(-c4cccc(Cl)c4)c3)c(NCc3ccccc3)n2c1 | 0.0 | 9.2µM* | -5.9 | · | ? | ·
CCOc1ccc(NC2c3ccccc3C(=O)N2Cc2ccc3c(c2)OCO3)cc1 (stereo not given) | -26.9 | ? | 2.8 | 9.7% | 16.4µM* | 13.9%
O=C(Nc1cccc(NC(=O)c2ccccc2[N+](=O)[O-])n1)c1ccccc1[N+](=O)[O-] | 5.7 | 6.51µM* | 4.3 | 0.5% | 9.2µM* | 12.4%
Cc1ccc(C)c(-n2sc3ccc(F)cc3c2=O)c1 | -106.1* | 3.26µM* | -11.7 | · | 3.66µM* | ·
CN(C)S(=O)(=O)N1CCC(Oc2ccc(C(=O)NC3Cc4ccccc4C3)cc2)CC1 | 16.6 | ? | -1.8 | ? | 16.4µM* | ?
Cc1ccc(Nc2nc3ccccc3nc2NS(=O)(=O)c2ccc(F)cc2)cc1 | · | · | 5.4 | · | · | ·
Cc1ccc(CN2CCC(CNC(=O)c3c(C)oc4ncnc(N5CCOCC5)c34)C2)cc1 (stereo not given) | · | · | 3.8 | · | · | ·
COc1cc(OC)cc(C(=O)NNC(=S)NC(=O)c2cccnc2)c1 | -0.3 | ? | -1.7 | -22.3% | 3.66µM* | 11.2µM*
O=C(c1cccs1)N1N=C(c2ccccc2)CC1c1ccccc1O (stereo not given) | -78.6* | -2.9% | -11.9 | -17.8% | ? | -22.9%

Bioassay records from PubChem.
